Read-out in test [1]: Vascular cell adhesion molecule 1 (VCAM1), VCAM1 (gene 7412)
Kind of test: BSK_4H_VCAM1: BioMAP Diversity Plus: 4H Assay for Vascular cell adhesion molecule 1 (VCAM1) Biomarker Activity (AID 2283033).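 Also: cell-surface VCAM-1 protein measured by ELISA.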 To be noted: primary human endothelial cells (HUVEC); actives raise or lower the signal. The method, boiled down:
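In this human endothelial (HUVEC) system, biomarker ELISA was run 24 h after compound addition, and total protein in parallel wells was assessed by SRB at 560 nm; DMSO served as negative control.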

Read-out in test [2]: Interferon-gamma inducible Protein 10 (IP10), CXCL10 (gene 3627)
The test is described as follows: BSK_BE3C_IP10: BioMAP Diversity Plus: BE3C Assay for Interferon-gamma inducible Protein 10 (IP10) Biomarker Activity (AID 2283034). To be noted: primary human bronchial epithelial cells; actives raise or lower the signal. In a few lines:
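BE3C cells (human bronchial epithelial, primary); 24 h exposure; ELISA for IP-10; DMSO-referenced bidirectional fit.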

Read-out in test [3]: Monokine induced gamma interferon (MIG), CXCL9 (gene 4283)
The test is described as follows: BSK_BE3C_MIG: BioMAP Diversity Plus: BE3C Assay for Monokine induced gamma interferon (MIG) Biomarker Activity (AID 2283035).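 Also: MIG protein measured by ELISA in BE3C cultures after 24 h of dosing.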 The conditions noted are these: primary human bronchial epithelial cells; actives raise or lower the signal. The method, boiled down: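 hu bronchial epithelial 1° cells, 24 h cpd; MIG by ELISA; bidirectional fit, DMSO = baseline.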

Read-out in test [4]: Plasminogen activator inhibitor-1 (PAI1), SERPINE1 (gene 5054)
The test is described as follows: BSK_BE3C_PAI1: BioMAP Diversity Plus: BE3C Assay for Plasminogen activator inhibitor-1 (PAI1) Biomarker Activity (AID 2283037). To be noted: primary human bronchial epithelial cells; actives raise or lower the signal. The method, boiled down:
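In this multiplexed primary-cell system, bronchial epithelial cells receive test chemical and are sampled at 24 h. PAI-1 is read by ELISA, with DMSO serving as negative control for bidirectional fitting.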

Read-out in test [5]: urokinase plasminogen activator (uPA), PLAU (gene 5328)
Kind of test: BSK_BE3C_uPA: BioMAP Diversity Plus: BE3C Assay for urokinase plasminogen activator (uPA) Biomarker Activity (AID 2283038).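 Also: uPA protein level quantified by ELISA in cell cultures; uPA read one day after compound addition.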 To be noted: primary human bronchial epithelial cells; actives raise or lower the signal. The method, boiled down: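 Human primary bronchial epithelial cells were exposed to chemical for 24 h, then uPA levels were measured by ELISA. Responses were fitted bidirectionally against DMSO as negative control and baseline. Parallel SRB staining of total protein gauged overt cytotoxicity.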

Read-out in test [6]: Urokinase-type plasminogen activator receptor (uPAR), PLAUR (gene 5329)
Kind of test: BSK_BE3C_uPAR: BioMAP Diversity Plus: BE3C Assay for Urokinase-type plasminogen activator receptor (uPAR) Biomarker Activity (AID 2283039).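 Also: cells exposed to compound for one day before measurement.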 The conditions noted are these: primary human bronchial epithelial cells; actives raise or lower the signal. In a few lines: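 Chemically treated human bronchial epithelial cells (lung primary) are assayed for uPAR by ELISA after 24 h, with data fitted in both directions using DMSO as negative control.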

Read-out in test [7]: Interleukin-6 (IL6), IL6 (gene 3569)
Kind of test: BSK_CASM3C_IL6: BioMAP Diversity Plus: CASM3C Assay for Interleukin-6 (IL6) Biomarker Activity for (AID 2283040). The conditions noted are these: primary human coronary artery smooth muscle cells; actives raise or lower the signal.

Read-out in test [8]: Tissue plasminogen activator (tPA), PLAT (gene 5327)
The test is described as follows: BSK_BE3C_tPA: BioMAP Diversity Plus: BE3C Assay for Tissue plasminogen activator (tPA) Biomarker Activity (AID 2283041).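 Also: tPA level quantified by ELISA one day after compound addition.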 The conditions noted are these: primary human bronchial epithelial cells; actives raise or lower the signal. The method, boiled down: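 Using human lung primary bronchial epithelial cells, tPA was measured by ELISA 24 h after dosing; data fitted relative to DMSO.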

Read-out in test [9]: Interleukin-8 (IL8), CXCL8 (gene 3576)
The test is described as follows: BSK_CASM3C_IL8: BioMAP Diversity Plus: CASM3C Assay for Interleukin-8 (IL8) Biomarker Activity (AID 2283042).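 Also: IL-8 protein level quantified by ELISA.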 To be noted: primary human coronary artery smooth muscle cells; actives raise or lower the signal.

Read-out in test [10]: Human Leukocyte Antigen - DR isotype (HLADR), HLA-DRA (gene 3122)
The test is described as follows: BSK_CASM3C_HLADR: BioMAP Diversity Plus: CASM3C Assay for Human Leukocyte Antigen - DR isotype (HLADR) Biomarker Activity (AID 2283043).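 Also: cell-surface HLA-DR protein level quantified by ELISA.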 The conditions noted are these: primary human coronary artery smooth muscle cells; actives raise or lower the signal.

Read-out in test [11]: Macrophage colony-stimulating factor (MCSF), CSF1 (gene 1435)
The test is described as follows: BSK_CASM3C_MCSF: BioMAP Diversity Plus: CASM3C Assay for Macrophage colony-stimulating factor (MCSF) Biomarker Activity (AID 2283044).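 Also: M-CSF protein amount quantified by ELISA after 24 h exposure.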 To be noted: primary human coronary artery smooth muscle cells; actives raise or lower the signal.

Read-out in test [12]: Low-density lipoprotein receptor (LDLR), LDLR (gene 3949)
Kind of test: BSK_CASM3C_LDLR: BioMAP Diversity Plus: CASM3C Assay for Low-density lipoprotein receptor (LDLR) Biomarker Activity (AID 2283045).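 Also: LDLR protein level on the cell surface quantified by ELISA.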 To be noted: primary human coronary artery smooth muscle cells; actives raise or lower the signal.

Read-out in test [13]: Monocyte Chemoattractant Protein-1 (MCP1), CCL2 (gene 6347)
The test is described as follows: BSK_CASM3C_MCP1: BioMAP Diversity Plus: CASM3C Assay for Monocyte Chemoattractant Protein-1 (MCP1) Biomarker Activity (AID 2283046).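 Also: MCP-1 level quantified by ELISA 24 h after dosing.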 The conditions noted are these: primary human coronary artery smooth muscle cells; actives raise or lower the signal.

Test [14] in a line: BSK_CASM3C_Proliferation: Cell Proliferation Assessment in the BioMAP Diversity Plus: CASM3C Assay (AID 2283047).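 Also: sulforhodamine B total protein stain as relative cell number at 560 nm; sub-confluent cells exposed 48 h before staining; fitted both ways against DMSO so gain or loss of cell number.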 The conditions noted are these: primary human coronary artery smooth muscle cells.
Read-out in test [15]: Monokine induced gamma interferon (MIG), CXCL9 (gene 4283)
Kind of test: BSK_CASM3C_MIG: BioMAP Diversity Plus: CASM3C Assay for Monokine induced gamma interferon (MIG) Biomarker Activity (AID 2283048). The conditions noted are these: primary human coronary artery smooth muscle cells; actives raise or lower the signal.

Read-out in test [16]: serum amyloid A (SAA), SAA1 (gene 6288)
Kind of test: BSK_CASM3C_SAA: BioMAP Diversity Plus: CASM3C Assay for serum amyloid A (SAA) Biomarker Activity (AID 2283049).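 Also: SAA protein level quantified by ELISA.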 The conditions noted are these: primary human coronary artery smooth muscle cells; actives raise or lower the signal.

Test [17] in a line: BSK_CASM3C_SRB: Viability Assessment in the BioMAP Diversity Plus: CASM3C Assay (AID 2283050).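 Also: total protein by SRB staining as cytotoxicity measure in parallel cultures.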 To be noted: primary human coronary artery smooth muscle cells.
Read-out in test [18]: Thrombomodulin, THBD (gene 7056)
The test is described as follows: BSK_CASM3C_Thrombomodulin: BioMAP Diversity Plus: CASM3C Assay for Thrombomodulin Biomarker Activity (AID 2283051).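 Also: thrombomodulin protein level measured by ELISA 24 h after dosing.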 The conditions noted are these: primary human coronary artery smooth muscle cells; actives raise or lower the signal.

Read-out in test [19]: Tissue Factor, F3 (gene 2152)
The test is described as follows: BSK_CASM3C_TissueFactor: BioMAP Diversity Plus: CASM3C Assay for Tissue Factor Biomarker Activity (AID 2283052).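 Also: cell surface tissue factor protein level read by ELISA.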 The conditions noted are these: primary human coronary artery smooth muscle cells; actives raise or lower the signal.

Read-out in test [20]: Transforming growth factor beta 1 (TGFb1), TGFB1 (gene 7040)
Kind of test: BSK_BE3C_TGFb1: BioMAP Diversity Plus: BE3C Assay for Transforming growth factor beta 1 (TGFb1) Biomarker Activity (AID 2283036;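 also: TGF-b1 protein level measured by ELISA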). The conditions noted are these: primary human bronchial epithelial cells; actives raise or lower the signal. The method, boiled down:
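TGF-b1 measured via ELISA, 24 h after chemical dosing of human bronchial epithelial cells (BE3C). Overt cytotoxicity assessed in parallel by SRB (0.1%, TCA-fixed, 560 nm); analysis bidirectional relative to DMSO.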

From PubChem BioAssay (EPA / NIEHS) come the findings set out here.

The source holds several records for some structures; these can differ, active in one and inactive in another. Active and inactive are the calls of the source. The calls were made as follows: active = hit-call score of the fitted dose curve at least 0.9, where 1 is the maximum; inactive = score below 0.9.

For the molecule `OC1OC[C@@H](O)[C@H](O)[C@H]1O` (some centres not stated), the outcome in test [1], in test [2], in [3], in [4], in test [5] and in test [6] was inactive. Further, the outcome in test [7], in test [8], in test [9], in test [10], in test [11] and in test [12] was inactive. Further, the outcome in test [13], in test [14], in [15], in test [16], in test [17] and in [18] was inactive. In test [19], the outcome was inactive.
As for `CC(=O)/C=C/C1=C(C)CCCC1(C)C`, the result in [1], in test [2], in [3], in [20], in [4] and in test [5] was inactive. For the same molecule, the outcome in test [6], in test [7], in [8], in test [9], in test [10] and in [11] was inactive. Further, the result in [12], in test [13], in test [14], in [15], in [16] and in test [17] was inactive. The outcome in test [18] and in [19] was inactive.
In general, AC50 refers to the midpoint of the concentration-response curve, whichever way the signal moves. Consider `CCCCC(CC)COCCC#N` (configuration not stated), for which the result in [1], in test [2], in test [3], in [20], in [4] and in [5] was inactive. Moreover, the outcome in [6], in test [7], in [8], in test [9], in test [10] and in test [11] was inactive. Further, the result in test [13], in [14], in [15], in test [16], in test [17] and in [18] was inactive. Moreover, the result in test [19] was inactive. Moreover, the concentration at half-maximal activity (AC50) in test [12] was 0.151 µM (active).
On to `OC[C@H]1O[C@H](O[C@]2(CCl)O[C@H](CCl)[C@@H](O)[C@@H]2O)[C@H](O)[C@@H](O)[C@H]1Cl`, for which the outcome in test [1], in test [2], in test [3], in test [4], in test [5] and in [6] was inactive. The result in [7], in test [8], in test [9], in test [10], in test [11] and in [12] was inactive. Besides, the outcome in test [13], in [14], in test [15], in test [16], in test [17] and in [18] was inactive. In [19], the result was inactive.
As to `CC(=O)[C@H]1CC[C@H]2[C@@H]3CC=C4C[C@@H](O)CC[C@]4(C)[C@H]3CC[C@]12C`, the outcome in test [1], in [2], in test [3], in [4], in test [5] and in test [6] was inactive. The outcome in test [7], in [8], in test [9], in test [10], in test [11] and in [12] was inactive. The outcome in test [13], in test [14], in [15], in test [16], in test [17] and in [18] was inactive. In addition, the outcome in test [19] was inactive. Besides, the results for the AC50 in [12], in test [13] and in [14] were 1.86 µM (active), 10.9 µM (active) and 6.96 µM (active), respectively.
For the molecule `Nc1cc([N+](=O)[O-])ccc1O`, the outcome in test [1], in test [2], in test [3], in [4], in [5] and in test [6] was inactive. Besides, the result in test [7], in test [8], in [9], in [10], in test [11] and in [12] was inactive. The outcome in test [13], in test [14], in test [15], in test [16], in test [17] and in test [18] was inactive. The outcome in [19] was inactive. For the same molecule, the AC50 in test [4] was 11.8 µM (active); in [10], 11.8 µM (active); in [18], 20 µM (active).
